Only some compounds are listed: those with a hit (about 2.8% of all), similar ones and a draw of the others.
ATXN2 expr inh – inhibitors of ATXN2 expression; HEK-293 ATXN2-luciferase reporter, luminescence, 24 h; Potency, µM (titrated, usually from 57 µM), actives largely listed as inhibitors; hit rate 0.72% among 360,000; AID 1745845; also: nearly all actives have a fitted effect of over 55% in size
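qHTS (up to 57 uM final) was run with 24 h compound exposure of reporter cells at 37 °C. Each well was multiplexed: SteadyGlo luminescence measured ATXN2-luciferase expression after a fluorogenic Gly-Phe-AFC viability readout (25 uM final).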
HttQ103 aggreg – mutant huntingtin aggregation inhibition. hit rate 1.1% among 220,000. Potency, µM (top dose mostly 46.1 µM), most hits filed as inhibitors. PC12 HttQ103-GFP aggregates, Acumen cytometry, 40 h; also: nearly all actives have a fitted effect of over 60% in size
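Steps: seed 1500 PC12 HTTQ103-GFP cells/well; add tebufenozide, 100 nM final; add compound titration; add ATPLite reagent; quantify GFP aggregates by laser scanning cytometry.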
HTT cytoprotect – cytoprotection in Huntington HTT-Q103 PC12 cell model; hit rate 0.14% among 230,000; Potency, µM (titrated, usually from 56.4 µM), actives largely listed as activators; PC12 HTT-Q103 induced, cytoprotection, ATP luminescence, 40 h; also: nearly all actives have a fitted effect of over 45% in size
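Readout: ATPlite luminescence (ATP level). Model: stable PC12, inducible Htt exon1 Q103-GFP. Inducer: tebufenozide, 100 nM final. Compounds: dose series. No G418 in medium.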
ATXN viability – reduces viability in counter-screen for ATXN expression inhibitors | S2 cells (HEK-293 line with an ATXN2-luciferase reporter) viability, CellTiter-Fluor protease fluorescence, 24 h | Potency, µM (series often up to 56.7 µM), most hits filed as cytotoxic | hit rate 0.49% among 400,000; also: nearly all actives have a fitted effect of over 40% in size
HepG2 viability – HepG2 cytotoxicity, counter-screen for TGF-b inhibitors; HepG2 CAGA-GFP viability, ATP luminescence, 18 h; Potency, µM (top dose mostly 46.1 µM), usual class: cytotoxic; hit rate 0.76% among 410,000; AID 588856
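HepG2 CAGA-GFP cells (1000/well, DMEM with 1% FBS) received compound, then TGF-beta at 500 pg/mL final, and were incubated 18 hours at 37 degrees C. Viability was read by CellTiter-Glo luminescence. Media-only wells were set as complete cell-killing and DMSO as no toxicity.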
TGFb SMAD3 inh – inhibitors of TGF-b signaling | HepG2 CAGA-GFP TGF-b/SMAD3 reporter, GFP fluorescence, 18 h; TGF-beta stimulated, 500 pg/mL final | Potency, µM (series often up to 46.1 µM), actives largely listed as inhibitors | hit rate 1.2% among 410,000; also: nearly all actives have a fitted effect of over 65% in size
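First, reporter cells (HEPG2 CAGA-GFP) rested 2 h at 37 degrees C. Next, compounds were pinned in and TGF-beta added to 500 pg/mL final. After 18 h, GFP was imaged per cell and summed per well.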
Numbers stand for hits; 0 = inactive; ? = inconclusive; - = no result given; [ ] = another dose, or the depositor's remark. Calls follow the shape of the dose curve; as a rule, active = well fitted curve in the direction sought with a large enough effect; inconclusive = small, poorly fitted or top-dose-only effect, or another doubt; inactive = no such curve, though single readings can be large; an effect the other way counts as inactive or inconclusive.

SMILES	ATXN2 expr inh	HttQ103 aggreg	HTT cytoprotect	ATXN viability	HepG2 viability	TGFb SMAD3 inh
CCOC(=O)c1ccccc1C(=O)OCC	0	0	0	0	0	0
CCOC(=O)c1cnc(N2CC2)nc1N	15.8µM	-	-	28.2µM	0	0
C[C@@H]1[C@H]2C=C[C@@H]1[C@@H](c1c3ccc(=O)c(O)c-3oc3c(O)c(O)ccc13)[C@@H]2C(=O)O	-	-	0[10 µM]	-	-	-
Cc1oc(-c2cccc(Cl)c2)nc1CN1CCC(C(=O)NCCCN2CCN(c3ccc(F)cc3)CC2)CC1	0	-	-	0	0	?
CC[C@@]12CCCN3CC[C@@]4(c5ccc(OC)c(O)c5N(C(C)=O)[C@H]4CC1)[C@H]32	-	-	0	-	-	-
CC(C)c1ccc2c(c1)C(N1CCNCC1)Cc1ccc(F)cc1S2 (stereo unspecified)	?	-	-	?	0	17.8µM
CN1CCc2cc3c(cc2[C@@H]1[C@H]1OC(=O)c2c1ccc1c2OCO1)OCO3	-	-	0	-	-	-
CCCCCCCCCC(CC)c1ccc(S(=O)(=O)O)cc1 (stereo unspecified)	0	0	0	31.6µM	-	-
CN(C)c1ccc(-[n+]2c(-c3ccccc3)cc(-c3ccccc3)cc2-c2ccccc2)cc1	?	1.12µM	0	?	0	3.98µM
Cc1ccc(-c2cc(-c3ccc(C)cc3)[n+](-c3ccc(C(=O)[O-])cc3)c(-c3ccc(C)cc3)c2)cc1	0	-	-	0	0	0
COc1cccc(C(c2nnnn2Cc2ccccc2)N2CCC(n3c(=O)[nH]c4ccccc43)CC2)c1OC (stereo unspecified)	?	-	-	?	0	?
O=c1[nH]c2ccccc2n1C1CCN(C(CCc2ccccc2)c2nnnn2C2CCCC2)CC1 (stereo unspecified)	25.1µM	-	-	?	0	?
COC(=O)[C@@H]1[C@@H](C(=O)OC)C2(c3ccccc3-c3ccccc32)N(c2ccc(Cl)cc2)N1C#N	7.08µM	0[9.22 µM]	0[10 µM]	7.08µM	11.2µM	?
c1cc2c(cc1[C@H]1OC[C@H]3[C@H]1CO[C@H]3c1ccc3c(c1)OCO3)OCO2	0	-	-	-	-	-
c1ccc(-c2cc(-c3ccccc3)[n+](-c3ccccc3)c(-c3ccccc3)c2)cc1	8.91µM	3.98µM	0[10 µM]	-	0	12.6µM
O=c1[nH]c2ccccc2n1C1CCN(C(c2cc3ccccc3o2)c2nnnn2Cc2ccccc2)CC1 (stereo unspecified)	20µM	-	-	-	0	?
Cc1ccc(-c2cc(-c3ccc(C)cc3)[n+](C)o2)cc1	0	3.16µM	-	0	0	7.08µM
CN1CCN(c2ccc([N+](=O)[O-])c3[nH]o[n+](=O)c23)CC1	-	-	0[10 µM]	-	-	-
N#CSCC(=O)N1c2ccccc2CCc2ccccc21	?	?	0[10 µM]	?	0	25.1µM
NCC(CS(=O)(=O)O)c1ccc(Cl)cc1 (stereo unspecified)	-	-	0	-	-	-
Cc1ccc(-c2cc(-c3ccccc3)cc(-c3ccccc3)[n+]2-c2ccccc2)cc1	3.55µM	-	-	12.6µM	0	5.62µM
O=c1c(C2CC(c3ccc(-c4ccc(Br)cc4)cc3)Cc3ccccc32)c(O)sc2ccccc12 (stereo unspecified)	?	-	-	0	-	-
Cc1oc(-c2ccc(Cl)cc2)nc1CN1CCC(C(=O)NCCCN2CCN(c3cccc(Cl)c3)CC2)CC1	-	-	-	-	0	15.8µM
C=CCN1CCc2cccc3c2[C@@H]1Cc1ccc(O)c(O)c1-3	-	-	0[1.9 µM]	-	-	-
COC(=O)C[C@]1(C(=O)OC)CN(C#N)N(c2ccc(Cl)cc2)C12c1ccccc1-c1ccccc12	3.98µM	5.62µM	0[10 µM]	5.62µM	0	3.98µM
CCOC(=O)c1ccc(-[n+]2c(-c3ccccc3)cc(-c3ccccc3)cc2-c2ccccc2)cc1	0	-	-	?	0	?
O=[N+]([O-])c1ccc(C(c2ccc([N+](=O)[O-])cc2)c2ccc([N+](=O)[O-])cc2)cc1	31.6µM	-	-	?	0	?
C[C@]12CC[C@H]3[C@@H](CCC4=CC(=O)CC[C@@]43C)[C@H]1CC[C@H]2OC(=O)CCC1CCCC1	0	-	-	-	-	-

Source: PubChem BioAssay (National Center for Advancing Translational Sciences (NCATS))
